# Data reported in PubChem BioAssay (NCATS).
# Values without a mark were called inactive. Inconclusive results are not listed. Entries that show only a call come without a potency. Active and inactive are the calls of the source. Calls follow the shape of the dose curve; as a rule, active = well fitted curve in the direction sought with a large enough effect; inconclusive = small, poorly fitted or top-dose-only effect, or another doubt; inactive = no such curve, though single readings can be large; an effect the other way counts as inactive or inconclusive.
# How the values were obtained:
# [1] = HEK-293 Cancer Cell Toxicity qHTS against the NCATS CANVASS Library (AID 1347355); also: nearly all actives have a fitted effect of over 65% in size; also: potency is read from the fitted curve at half-maximal effect; as to activity change, negative = cytotoxicity: series mostly up to about 46 µM
# Method in brief: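 Luminescent ATP read-out (CellTiter-Glo, 15min at room temperature) measures survival after cells face an 11-point compound series for 72 hours at 37 degrees C/5% CO2.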
# [2] = HPAF-II 24hr Apoptosis Induction qHTS against the NCATS CANVASS Library (AID 1347356)
# Method in brief: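 Luminescent caspase-3/7 signal (DEVD substrate, Caspase-Glo) served as read-out, taken 15 min after reagent addition to HPAF-II cells exposed 24 h to compounds.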
# [3] = HEK293 18hr Apoptosis Induction qHTS against the NCATS CANVASS Library (AID 1347357)
# Method in brief: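 Luminescent caspase-3/7 signal is measured in HEK293 cells exposed for 18 hours to an 11-point concentration series; doxorubicin serves as the plate control.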
# [4] = HPAF-II 12hr Apoptosis Induction qHTS against the NCATS CANVASS Library (AID 1347358)
# Method in brief: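 500 HPAF-II cells/well; cmpds 11-pt; 12 hr, 37 degrees C/5% CO2; Caspase-Glo 3/7 added, 15 min RT dark; luminescence read. Doxorubicin titration as control.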
# [5] = HEK293 24hr Apoptosis Induction qHTS against the NCATS CANVASS Library (AID 1347359)
# Method in brief: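 HEK293 cells (500/well, DMEM + 10% FBS) were exposed to compounds in an 11-point series for 24 hours at 37 degrees C, then caspase-3/7 activity was read by Caspase-Glo DEVD luciferase luminescence after 15 min.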
# [6] = HPAF-II 18hr Apoptosis Induction qHTS against the NCATS CANVASS Library (AID 1347360)
# Method in brief: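 Apoptosis was scored as caspase-3/7 activity in HPAF-II pancreatic cancer cells treated 18 hours with an 11-point concentration series.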
# [7] = test system: NAD(P)H diaphorase (Clostridium kluyveri); assay: Diaphorse counterscreen qHTS: Assay Interference Panel against the NCATS CANVASS Library (AID 1347362)
# Method in brief: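 Clostridium kluyveri diaphorase in PBS with 0.01% Tween-20 was preincubated 15 min at room temperature in the dark with compounds (11-point series). Resorufin fluorescence (ex 525/20, em 598/25) was read 5 min after adding resazurin/NADH.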
# [8] = qHTS for ATAD5 Agonist screened against the NCATS CANVASS Library (AID 1347367);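 also: luciferase reporter driven by ATAD5 which rises upon DNA damage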
# Method in brief: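 Step one plated reporter cells and let them acclimate 5hr. Step two pinned compounds with MMS as positive and 0.46% DMSO as negative control. After 16hr incubation, fluorescence viability then luminescence were read.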
# [9] = MCF7 Cancer Cell Toxicity qHTS against the NCATS CANVASS Library (AID 1347369); as to activity change, negative = cytotoxicity: series mostly up to about 46 µM
# Method in brief: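 Cytotoxicity is measured by ATP content: MCF7 cells at 500 per well receive an 11-point compound series and, after 72 hr at 37C, are lysed with CellTiterGlo for luminescence.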
# [10] = molecular target: Nuclear receptor subfamily 1 group I member 3 (Homo sapiens) (UniProt Q14994); assay: qHTS for Constitutive Androstane Receptor (CAR) Agonist screened against the NCATS CANVASS Library (AID 1347373);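 also: every well also contained 1.5 µM PK11195 alongside the test compound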
# Method in brief: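 HepG2-hCAR-CYP2B6 cells, 2500/well, attached 4hr; cpd + PK11195 1.5uM final; 24hr 37C 5% CO2. CellTiter-Fluor viability read, then ONE-Glo luminescence for CAR activation.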
# [11] = qHTS for Hypoxia signaling pathway (HIF-1) agonists against the NCATS CANVASS Library (AID 1347375)
# Method in brief: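 ME-180 HRE-bla reporter cells; 2,000/well, 0.5% dialyzed FBS; cpd added after 5 h, 17 h 37C/5% CO2; CCF4-AM 2 h RT; FRET 460/530 nm; CellTiter-Glo viability same wells, 30 min.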
# [12] = qHTS for H2AX Agonists against the NCATS CANVASS Library (AID 1347378);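 also: phospho-H2AX S139 level in CHO-K1 lysates by TR-FRET emission ratio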; also: potency is read from the fitted curve at half-maximal effect
# Method in brief: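 Following overnight seeding, CHO-K1 cells are incubated with a concentration series of compound for 3 hr at 37C (final DMSO 0.76%). Cells are then lysed, detection antibodies added, and emission ratio 665/620 nm recorded after 24 hr at room temperature.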
# [13] = qHTS for Activators of p53 Stress Response Pathway screened against the NCATS CANVASS Library (AID 1347388); also: potency is read from the fitted curve at half-maximal effect
# Method in brief: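 p53RE-bla HCT-116 cells (4000/well) were plated 5 h at 37C, exposed to compounds for 16 h at 37C over an 11-point concentration series, then loaded with CCF4 for 2 h at room temperature; 460/530 nm emission ratio read.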
# [14] = qHTS assay for small molecule disruptors of mitochondrial membrane potential screened against the NCATS CANVASS Library (AID 1347389); also: nearly all actives have a fitted effect of over 60% in size; also: potency is read from the fitted curve at half-maximal effect; as to activity change, negative = depolarization: series mostly up to about 46 µM
# Method in brief: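 HepG2, 2,000 cells/well, attached overnight; compound 1 hr, 37C, 5% CO2; Mito-MPS dye 30 min, 37C; fluorescence 535 nm (monomer) and 590 nm (aggregate); decreased 590/535 ratio = depolarization.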
# [15] = qHTS for activators of dead-cell proteases activity screened against the NCATS CANVASS Library (AID 1347392);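 also: luminescence from protease leaking out of membrane-damaged cells cleaving impermeant substrate; rising signal means more cytotoxicity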
# Method in brief: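 HepG2 cells (2000/well) attached 18 h at 37C, then exposed 5 h to compounds (11-point qHTS). Dead-cell protease activity read as luminescence from cell-impermeant AAF-aminoluciferin substrate after 15 min at room temperature.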
# [16] = qHTS for inhibitors of Wild type Zika virus screened against the NCATS CANVASS Library (AID 1347396);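 also: ATP luminescence of surviving cells so rescue from viral cell killing; series mostly up to about 46 µM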
# Method in brief: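 Vero 766 (African green monkey) cells, 1000 per well, attached overnight, then compounds were added in an 11-point series before wild-type Zika virus infection. After 72 h at 37C, cell viability was read as CellTiter Glo luminescence.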
# [17] = qHTS for ATAD5 Antagonist screened against the NCATS CANVASS Library (AID 1347370); also: nearly all actives have a fitted effect of over 65% in size; also: potency is read from the fitted curve at half-maximal effect;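 as to activity change, negative = inhibition: HEK293T cells carrying an ATAD5 luciferase reporter co-treated with 10 µM 5-fluorouridine; series mostly up to about 46 µM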
# Method in brief: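 HEK293T cells with stably integrated ATAD5-luciferase reporter, 2000/well, 5 h attachment; compounds plus 10 µM 5-fluorouridine, 16 h at 37 °C. Luciferase luminescence read, with CellTiter-Fluor viability read first.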
# [18] = qHTS for Inflammasome Signaling Inhibitors: IL-1-beta AlphaLISA screen against the NCATS CANVASS Library (AID 1347379);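 also: human THP-1 cells primed with LPS then triggered with ATP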;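 as to activity change, negative = inhibition: secreted IL-1B measured as AlphaLISA emission at 615 nm; lower signal means less IL-1B release which is the wanted effect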
# Method in brief: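 THP-1 cells pretreated 1 hr with compound (up to 57.5 uM final), then stimulated with LPS (250 ng/mL final) and ATP (1.25 mM final). Secreted IL-1B measured by AlphaLISA after 16 hr; glyburide as positive control.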
# [19] = SDT Cancer Cell Toxicity qHTS against the NCATS CANVASS Library (AID 1347365); also: nearly all actives have a fitted effect of over 60% in size; also: potency is read from the fitted curve at half-maximal effect;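 as to activity change, negative = cytotoxicity: SDT canine glioma cells 500 per well in 1536 well plates; series mostly up to about 46 µM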
# Method in brief: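 qHTS, SDT dog glioma line, 500 cells/well; cpds 11 pts; 72 hr, 37C, 5% CO2; CellTiterGlo ATP luminescence.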
# [20] = J3T Cancer Cell Toxicity qHTS against the NCATS CANVASS Library (AID 1347371);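 also: J3T is a canine glioma cancer cell line seeded at 500 cells per well; series mostly up to about 46 µM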
# Method in brief: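 Cells plated at 500 per well, compounds pin-transferred, plates incubated 72 hr at 37C, then CellTiterGlo added and luminescence read to measure ATP content.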
# Sequence of Nuclear receptor subfamily 1 group I member 3 (Homo sapiens) (Q14994 whole entry, looked up): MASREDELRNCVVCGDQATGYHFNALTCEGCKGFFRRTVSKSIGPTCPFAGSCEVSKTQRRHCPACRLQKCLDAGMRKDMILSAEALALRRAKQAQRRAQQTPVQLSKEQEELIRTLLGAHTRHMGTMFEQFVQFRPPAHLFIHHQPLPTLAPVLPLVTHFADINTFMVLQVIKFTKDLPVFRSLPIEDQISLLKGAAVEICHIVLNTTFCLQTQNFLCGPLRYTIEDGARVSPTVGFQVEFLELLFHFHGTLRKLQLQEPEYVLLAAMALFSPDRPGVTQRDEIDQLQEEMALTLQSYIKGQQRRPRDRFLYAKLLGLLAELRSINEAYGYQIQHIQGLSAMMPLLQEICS
smiles,measurement,setting,value
CC(C)=CC[C@H]1C[C@@]2(CC=C(C)C)C(=O)[C@](CC=C(C)C)(C(=O)C(C(=O)c3ccccc3)=C2O)C1(C)C,Potency,[1],23.5 µM (active)
same,outcome,[2],inactive
same,Potency,[3],inactive
same,Potency,[4],inactive
same,Potency,[5],inactive
same,Potency,[6],inactive
same,Potency,[7],inactive
same,Potency,[8],inactive
same,Potency,[9],inactive
same,Potency,[10],inactive
same,outcome,[11],inactive
same,Potency,[12],inactive
same,Potency,[13],inactive
same,Potency,[14],7.41 µM (active)
same,Potency,[15],inactive
same,outcome,[16],inactive
C=C(C)CC[C@H](Cc1c(O)cc(O)c2c1O[C@H](c1ccc(O)cc1)CC2=O)C(=C)C,Potency,[1],inactive
same,outcome,[2],inactive
same,Potency,[3],inactive
same,Potency,[4],inactive
same,Potency,[5],inactive
same,Potency,[6],inactive
same,Potency,[7],inactive
same,Potency,[8],inactive
same,Potency,[9],inactive
same,Potency,[17],23.4 µM (active)
same,Potency,[12],inactive
same,Potency,[18],inactive
same,Potency,[13],inactive
same,Potency,[14],8.31 µM (active)
same,Potency,[15],inactive
Cc1occ2c1C(=O)c1c(cc(O)c(O)c1O)C2=O,outcome,[2],inactive
same,Potency,[3],inactive
same,Potency,[4],inactive
same,Potency,[5],inactive
same,Potency,[6],inactive
same,Potency,[19],1.05 µM (active)
same,Potency,[8],inactive
same,Potency,[9],inactive
same,Potency,[17],inactive
same,Potency,[20],inactive
same,Potency,[10],inactive
same,outcome,[11],inactive
same,Potency,[12],24.4 µM (active)
same,Potency,[18],inactive
same,Potency,[13],11.7 µM (active)
same,Potency,[14],7.41 µM (active)
same,Potency,[15],inactive
same,outcome,[16],inactive
COc1cc(C2OCC3C(c4ccc(O)c(OC)c4)OCC23)ccc1O (configuration not stated),caspase activation,[2],1.94% [at 9.19 µM]
same,caspase activation,[3],1.93% [at 9.19 µM]
same,caspase activation,[4],6.04% [at 9.19 µM]
same,activation,[5],6.68% [at 9.19 µM]
same,caspase activation,[6],-1.71% [at 9.19 µM]
same,"activity change, negative = inhibition",[7],1.68% [at 11.5 µM]
same,"activity change, negative = cytotoxicity",[19],2.04% [at 9.19 µM]
same,activation,[8],3.68% [at 9.19 µM]
same,"activity change, negative = cytotoxicity",[9],-7.78% [at 9.17 µM]
same,"activity change, negative = inhibition",[17],-9.99% [at 9.19 µM]
same,"activity change, negative = cytotoxicity",[20],0.397% [at 9.19 µM]
same,activation,[10],1.13% [at 9.19 µM]
same,activation,[11],-1.39% [at 7.64 µM]
same,activation,[12],-3.74% [at 15.3 µM]
same,"activity change, negative = depolarization",[14],2.39% [at 9.19 µM]
same,activation (cytotoxicity),[15],4.3% [at 9.19 µM]
same,"activity change, negative = antiviral",[16],-5.5% [at 9.14 µM]
C[C@]12CC[C@]3(C1)[C@H](CC2=O)C[C@@H](OC(=O)c1ccccc1)[C@H]1[C@](C)(C(=O)O)CCC[C@@]13C,Potency,[1],13.2 µM (active)
same,outcome,[2],inactive
same,Potency,[3],inactive
same,Potency,[4],inactive
same,Potency,[5],inactive
same,Potency,[6],inactive
same,Potency,[7],inactive
same,Potency,[8],inactive
same,Potency,[9],inactive
same,Potency,[17],inactive
same,Potency,[20],inactive
same,Potency,[10],inactive
same,outcome,[11],inactive
same,Potency,[12],inactive
same,Potency,[18],inactive
same,Potency,[13],inactive
same,Potency,[14],inactive
same,Potency,[15],inactive
C=CC(CCCCC)C1C(=O)NC(=O)C1C(=O)C1C2C(C)CC(C(=O)O)CC2CC1(O)C(=O)/C=C/C (configuration not stated),Potency,[1],inactive
same,outcome,[2],inactive
same,Potency,[3],inactive
same,Potency,[4],inactive
same,Potency,[5],inactive
same,Potency,[6],inactive
same,Potency,[7],inactive
same,Potency,[19],inactive
same,Potency,[8],inactive
same,Potency,[9],inactive
same,Potency,[17],inactive
same,Potency,[20],inactive
same,Potency,[10],inactive
same,outcome,[11],inactive
same,Potency,[12],inactive
same,Potency,[18],inactive
same,Potency,[15],inactive
same,outcome,[16],inactive
